target: Mitogen-activated protein kinase 14 (Homo sapiens) (UniProt Q16539); conditions: at 1 µM;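 note: values are mean percent inhibition of p38alpha kinase activity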
Sequence (Q16539 whole entry): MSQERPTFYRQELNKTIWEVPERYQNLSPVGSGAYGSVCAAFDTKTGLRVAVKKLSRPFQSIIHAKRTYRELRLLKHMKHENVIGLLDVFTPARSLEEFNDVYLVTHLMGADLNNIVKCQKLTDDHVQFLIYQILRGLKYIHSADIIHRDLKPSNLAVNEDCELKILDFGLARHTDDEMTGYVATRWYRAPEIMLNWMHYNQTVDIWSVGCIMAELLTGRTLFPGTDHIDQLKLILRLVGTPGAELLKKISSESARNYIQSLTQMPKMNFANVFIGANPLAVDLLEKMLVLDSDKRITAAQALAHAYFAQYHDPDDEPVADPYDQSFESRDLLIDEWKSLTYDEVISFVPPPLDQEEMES

| Structure (SMILES) | inhibition [%] |
| --- | --- |
| ON=C1CCc2cc(-c3nc(C4CCNCC4)[nH]c3-c3ccncc3)ccc21 | 73.7 |
| O=C1Nc2ccc(-c3cccnc3)cc2C1=Cc1cc(Br)c(O)c(Br)c1 | 7.67 |
| CCOc1nccc2c1nc(-c1nonc1N)n2CC | 6.06 |
| c1ccc(Cc2nc3ccc(Nc4ncnc5ccccc45)cc3[nH]2)cc1 | 6.36 |
| O=C(Nc1ccc(Oc2ccc3[nH]c(NC(=O)c4ccco4)nc3c2)cc1)Nc1cc(C(F)(F)F)ccc1F | 39.4 |
| FC(F)(F)c1ccc(-c2nn3ncccc3c2-c2ccnc(Nc3ccc4c(c3)OCCO4)n2)cc1 | 67.5 |
| COc1cc2ncnc(Nc3ccc(C)c(O)c3)c2cc1OC | 22.1 |
| c1ccc(Nc2ncc(-c3ccccc3)o2)cc1 | 11.8 |
| Cc1ccc(NC(=O)CC2CC2)cc1-c1ccc(C(=O)NCC2CC2)cc1 | 74.3 |
| OCc1ccc(-c2nc(-c3ccccn3)c(-c3ccc4c(c3)OCO4)[nH]2)cc1 | 14.9 |
| Cc1ccc(Nc2ccnc(Nc3cccc(C(N)=O)c3)n2)cc1O | 28 |
| CN(c1ccc(NC(=O)Nc2ccc(OC(F)(F)F)cc2)cc1)c1ccnc(Nc2cccc(S(N)(=O)=O)c2)n1 | 13.6 |
| CN(C)C(=O)O[C@@H]1CN[C@@H](C#Cc2cc3ncnc(Nc4ccc(OCc5cccc(F)c5)c(Cl)c4)c3s2)C1 | 2.87 |
| NS(=O)(=O)c1ccc(Nc2cc(-c3cccc(O)c3)n[nH]2)cc1 | 9.21 |
| Cc1ccc2c(-c3ccnc(Nc4cccc(C(F)(F)F)c4)n3)c(-c3ccccc3)nn2n1 | 73.5 |
| COC(=O)Nc1nc2cc(Oc3ccc(NC(=O)Nc4cccc(Br)c4)cc3)ccc2[nH]1 | 17.1 |
| N#Cc1c(NC(=O)c2ccccc2F)sc2c1CCCC2 | -1.18 |

| Structure (SMILES) | inhibition [%] |
| --- | --- |
| CN(C)CCCn1c(-c2nonc2N)nc2cnccc21 | 12.9 |
| NS(=O)(=O)c1ccc(-c2cc3ccncc3cc2OCc2ccccc2)cc1 | 8.35 |
| NS(=O)(=O)c1cccc(-c2cc3ccncc3cc2OCc2ccccc2)c1 | 8.87 |
| N#Cc1cccc(Nc2nccc(-c3cnn4ncccc34)n2)c1 | 14.6 |
| COc1cccc(-n2nc(C)c3c(N/N=C(\C)c4ccncc4)ncnc32)c1 | 0.91 |
| Oc1cccc(-c2nc(-c3ccccc3)[nH]c2-c2ccncc2)c1 | 71.1 |
| COc1cccc(-n2ncc3c(N/N=C/c4ccc(C)cc4)ncnc32)c1 | 9.02 |
| COc1cccc(-n2ncc3c(N/N=C/c4ccc(S(C)(=O)=O)cc4)ncnc32)c1 | 4.7 |
| NC(=O)c1sc(-n2cnc3ccccc32)cc1OCc1ccccc1Br | 23.1 |
| Cc1cc(O)cc(C)c1/C=C/c1cncc(C(=O)N(C)C)c1 | 7.03 |
| COc1cc(/C=N/Nc2ncnc3c2cnn3C(C)C)ccc1O | 3.92 |
| NS(=O)(=O)c1ccc(N/N=C2\C(=O)Nc3ccc(Cl)cc32)cc1 | 4.11 |
| Cc1cc(Cl)cc2c1NC(=O)C2=NNc1ccc(S(N)(=O)=O)cc1 | 3.98 |
| NC(=O)c1cccc(Nc2nccc(Nc3cccc(F)c3)n2)c1 | 2.5 |
| COc1cc2ncn(-c3cc(OCc4ccccc4S(C)(=O)=O)c(C#N)s3)c2cc1OC | 8.47 |
| CCS(=O)(=O)c1ccc(OC)c(Nc2ncc(-c3cccc(OC)c3)o2)c1 | 7.73 |
| CS(=O)(=O)Nc1cccc(-c2ccc3c(NC(=O)C4CC4)n[nH]c3c2)c1 | 6.14 |

target: Mitogen-activated protein kinase 11 (Homo sapiens) (UniProt Q15759); conditions: at 0.1 µM;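 note: reported values are averaged (mean) percent inhibition of p38beta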
Sequence (Q15759 whole entry): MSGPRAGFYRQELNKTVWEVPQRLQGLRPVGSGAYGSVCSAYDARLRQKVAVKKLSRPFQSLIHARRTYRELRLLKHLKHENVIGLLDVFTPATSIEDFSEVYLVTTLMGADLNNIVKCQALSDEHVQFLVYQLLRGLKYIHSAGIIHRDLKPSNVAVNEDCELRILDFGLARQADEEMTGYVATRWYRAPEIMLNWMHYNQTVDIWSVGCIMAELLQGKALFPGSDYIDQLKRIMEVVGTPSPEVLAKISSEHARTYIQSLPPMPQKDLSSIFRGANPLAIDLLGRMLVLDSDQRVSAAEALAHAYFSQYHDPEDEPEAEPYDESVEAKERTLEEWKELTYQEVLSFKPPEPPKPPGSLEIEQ

| Structure (SMILES) | inhibition [%] |
| --- | --- |
| ON=C1CCc2cc(-c3nc(C4CCNCC4)[nH]c3-c3ccncc3)ccc21 | 7.03 |
| O=C1Nc2ccc(-c3cccnc3)cc2C1=Cc1cc(Br)c(O)c(Br)c1 | 1.48 |
| CCOc1nccc2c1nc(-c1nonc1N)n2CC | 3.87 |
| c1ccc(Cc2nc3ccc(Nc4ncnc5ccccc45)cc3[nH]2)cc1 | 2.73 |
| O=C(Nc1ccc(Oc2ccc3[nH]c(NC(=O)c4ccco4)nc3c2)cc1)Nc1cc(C(F)(F)F)ccc1F | 4.14 |
| FC(F)(F)c1ccc(-c2nn3ncccc3c2-c2ccnc(Nc3ccc4c(c3)OCCO4)n2)cc1 | 3.8 |
| COc1cc2ncnc(Nc3ccc(C)c(O)c3)c2cc1OC | 6.38 |
| c1ccc(Nc2ncc(-c3ccccc3)o2)cc1 | 5.86 |
| Cc1ccc(NC(=O)CC2CC2)cc1-c1ccc(C(=O)NCC2CC2)cc1 | 17.2 |
| OCc1ccc(-c2nc(-c3ccccn3)c(-c3ccc4c(c3)OCO4)[nH]2)cc1 | 4.13 |
| Cc1ccc(Nc2ccnc(Nc3cccc(C(N)=O)c3)n2)cc1O | 3.7 |
| CN(c1ccc(NC(=O)Nc2ccc(OC(F)(F)F)cc2)cc1)c1ccnc(Nc2cccc(S(N)(=O)=O)c2)n1 | 4.81 |
| CN(C)C(=O)O[C@@H]1CN[C@@H](C#Cc2cc3ncnc(Nc4ccc(OCc5cccc(F)c5)c(Cl)c4)c3s2)C1 | 3.3 |
| NS(=O)(=O)c1ccc(Nc2cc(-c3cccc(O)c3)n[nH]2)cc1 | 7.39 |
| Cc1ccc2c(-c3ccnc(Nc4cccc(C(F)(F)F)c4)n3)c(-c3ccccc3)nn2n1 | 6.89 |
| COC(=O)Nc1nc2cc(Oc3ccc(NC(=O)Nc4cccc(Br)c4)cc3)ccc2[nH]1 | 7.96 |
| N#Cc1c(NC(=O)c2ccccc2F)sc2c1CCCC2 | 0.63 |

| Structure (SMILES) | inhibition [%] |
| --- | --- |
| CN(C)CCCn1c(-c2nonc2N)nc2cnccc21 | 3.87 |
| NS(=O)(=O)c1ccc(-c2cc3ccncc3cc2OCc2ccccc2)cc1 | 2.71 |
| NS(=O)(=O)c1cccc(-c2cc3ccncc3cc2OCc2ccccc2)c1 | 3.17 |
| N#Cc1cccc(Nc2nccc(-c3cnn4ncccc34)n2)c1 | 3.01 |
| COc1cccc(-n2nc(C)c3c(N/N=C(\C)c4ccncc4)ncnc32)c1 | 1.51 |
| Oc1cccc(-c2nc(-c3ccccc3)[nH]c2-c2ccncc2)c1 | 10.7 |
| COc1cccc(-n2ncc3c(N/N=C/c4ccc(C)cc4)ncnc32)c1 | 1.15 |
| COc1cccc(-n2ncc3c(N/N=C/c4ccc(S(C)(=O)=O)cc4)ncnc32)c1 | 0.81 |
| NC(=O)c1sc(-n2cnc3ccccc32)cc1OCc1ccccc1Br | 1.2 |
| Cc1cc(O)cc(C)c1/C=C/c1cncc(C(=O)N(C)C)c1 | 3.38 |
| COc1cc(/C=N/Nc2ncnc3c2cnn3C(C)C)ccc1O | 0.99 |
| NS(=O)(=O)c1ccc(N/N=C2\C(=O)Nc3ccc(Cl)cc32)cc1 | 3.71 |
| Cc1cc(Cl)cc2c1NC(=O)C2=NNc1ccc(S(N)(=O)=O)cc1 | 3.77 |
| NC(=O)c1cccc(Nc2nccc(Nc3cccc(F)c3)n2)c1 | 0.85 |
| COc1cc2ncn(-c3cc(OCc4ccccc4S(C)(=O)=O)c(C#N)s3)c2cc1OC | 2.79 |
| CCS(=O)(=O)c1ccc(OC)c(Nc2ncc(-c3cccc(OC)c3)o2)c1 | 1.06 |
| CS(=O)(=O)Nc1cccc(-c2ccc3c(NC(=O)C4CC4)n[nH]c3c2)c1 | 2.35 |
